Active and inactive are the calls of the source.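 The calls were made as follows: active = NADPH fluorescence slope more negative than the mean of all samples by about 3 SD, 99.7% confidence; inactive = the rest.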
The molecules below were run against Voltage-gated potassium channel subunit beta-2 (Rattus norvegicus) (UniProt P62483) (assay: KvBeta positive modulators, primary screen, biochemical, NADPH fluorescence (AID 623;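 also: fluorescence intensity change per second fitted from 20 to 320 s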)). Conditions: Recombinant KvBeta, NADPH fluorescence decrease slope, 10 min; at 10 µM; active compounds read low.
Sequence of Voltage-gated potassium channel subunit beta-2 (Rattus norvegicus) (P62483 whole entry, looked up): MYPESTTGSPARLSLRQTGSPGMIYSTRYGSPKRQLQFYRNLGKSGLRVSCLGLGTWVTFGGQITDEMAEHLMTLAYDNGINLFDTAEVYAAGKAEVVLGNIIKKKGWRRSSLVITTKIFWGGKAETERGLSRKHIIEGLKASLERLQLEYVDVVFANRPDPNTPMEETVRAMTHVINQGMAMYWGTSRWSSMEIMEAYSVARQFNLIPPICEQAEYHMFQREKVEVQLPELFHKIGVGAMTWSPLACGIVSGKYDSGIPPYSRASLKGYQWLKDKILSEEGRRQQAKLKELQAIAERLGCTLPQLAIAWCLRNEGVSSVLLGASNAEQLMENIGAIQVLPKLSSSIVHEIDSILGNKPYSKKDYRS

NADPH fluorescence slope, inactive:
Nc1nonc1N1CCCCC1 -4.6e-05
CC1NC2(C(=O)N(Cc3ccccc3)c3ccccc32)C2C(=O)N(c3ccccc3)C(=O)C12 (stereo not given) -5.5e-05
CCNC(=O)C1CC(=O)N(Cc2ccc3c(c2)OCO3)C(=Nc2ccc(F)cc2)S1 (stereo not given) -0.000221
N/C(=N/O)c1nc(N2CCCC2)nc(N(c2ccccc2)c2ccccc2)n1 -3.2e-05
O=C(CC1Oc2ccc(Cl)cc2NC1=O)NC1CCCCCC1 (stereo not given) -3.7e-05
O=C(CSc1n[nH]c(-c2ccco2)n1)Nc1sc2c(c1C(=O)Nc1ccccc1)CCCC2 -3.7e-05
Cc1nc2ccc(S(=O)(=O)NCC(=O)N3CCc4ccccc4C3)cc2s1 3.2e-05
CN(C1CCCCC1)S(=O)(=O)c1ccc(S(=O)(=O)N2CCN(CCC#N)CC2)cc1 -3.3e-06
CCOC(=O)C(NC(=O)Nc1ccccc1)(OCC)C(F)(F)F (stereo not given) 1.8e-05
Cc1ccc(NC(=O)CCC(=O)O)cc1F -7.1e-05
Cc1cc(C)n(-c2cc(N3CCOCC3)ncn2)n1 -3.4e-06
CC1CCCC(C)N1C(=O)COC(=O)c1ccc[nH]c1=O (stereo not given) -7.3e-06
COc1ccc(N(CC(=O)Nc2cc(C)ccc2C)S(=O)(=O)c2c(C)nn(C)c2C)cc1 -2.9e-05
Cc1ccc(-c2cc3nc4c(c(=O)n3[nH]2)CCCC4)cc1 1.7e-05
CCSc1oc(-c2cccs2)nc1S(=O)(=O)c1ccccc1 -3.1e-05
CNC(=O)c1nnn(Cc2ccccc2)c1NC(C)=O 4e-05
O=C(CSc1nnc2ccccn12)NCCN1C(=O)CSC1=O -5.5e-06
CC(=O)Nc1cccc(NC(=O)c2ccco2)c1 2.6e-05
O=C(CSc1nc2ccsc2c(=O)n1NC(=O)c1ccccc1)Nc1nccs1 -7e-06
O=S(=O)(c1ccccc1)N1CCN(S(=O)(=O)c2ccccc2)C1 -5.3e-05
CN(C)S(=O)(=O)c1cccc(C(=O)Nc2cccnc2)c1 -5.9e-05
COc1ccc(Cn2nnnc2CN2CCOCC2)cc1 1.6e-05
Cc1cc(NS(=O)(=O)c2ccccc2)no1 -5.2e-05
O=C(/C=N/O)NCc1ccncc1 -2.2e-05
Cc1cc(C(=O)NCc2ccc(S(N)(=O)=O)cc2)cs1 -2.4e-05
CCn1cc(C(=O)N2CCOCC2)c(=O)c2cc(S(=O)(=O)N(C)C3CCCCC3)ccc21 -7.6e-06
CCc1nnc(NC(=O)NCN2C(=O)C3C4C=CC(C4)C3C2=O)s1 (stereo not given) -0.000309
CC(=O)c1cc(Cl)ccc1OC(=O)c1ccco1 -9e-05
CCOC(=O)CSc1nc2sc(C)c(C)c2c(=O)n1C 1.9e-05
O=C(c1ccco1)N1CCN(CCCCN2C(=O)c3ccccc3C2=O)CC1 4.7e-06
CS(=O)(=O)N(CC(=O)NCc1ccncc1)Cc1ccc(Cl)cc1 -1.2e-06
CC1CCc2c(sc(N)c2C(N)=O)C1 (stereo not given) -1.7e-06
Cc1cc2ccccn2c1C(=O)c1ccncc1 9.9e-07
Cc1nnc(SCC(=O)NCCN2C(=O)CSC2=O)s1 -1e-05
CCOC(=O)c1cccc(NC(=O)CNS(=O)(=O)c2cccs2)c1 -4.4e-05
COc1ccc(NC(=O)CS(=O)CC(=O)Nc2cc(Cl)ccc2OC)cc1 (stereo not given) -6.2e-05
O=C(NCCc1c[nH]c2ccccc12)c1cnc2n(c1=O)CCS2 -2.5e-05
COc1ccc2c(c1)cc(C(=O)O)n2C -6.4e-05
COc1cc2c(cc1OC)CN(CC(=O)Nc1cccc(C)c1)CC2 -1.8e-05
COc1ccc(-n2c(=O)[nH]cc(C(=O)Nc3ccc(NC(C)=O)cc3)c2=O)cc1 9.9e-06
